Shown is part of a subset that was picked to be rich in hits.
miR122 inh – miR-122 suppressors via Renilla sensor increase, primary screen, cell-based, Huh7 psiCHECK-miR122, Renilla luciferase, single point; 48 h; AID 623901, 2012; activation, % at 12.5 µM; 340,000 tested, 0.14% active;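 active = mean activation of 30% or more, with every replicate also reaching 30%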;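 note: 0% = median of neutral control wells and 100% = median of positive control wells; higher luciferase signal means stronger suppression of miR-122 activity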
Starred values were filed as active, the others as inactive.

SMILES | miR122 inh
CO[C@H]1CN(C)C(=O)c2ccc(NC(=O)Nc3ccc(Cl)cc3)cc2OC[C@H](C)N(C)C[C@H]1C | -1
COc1ccc(C#Cc2ccc3c(c2)O[C@H](CN(C)C)[C@H](C)CN([C@@H](C)CO)S3(=O)=O)cc1 | 4
C[C@@H]1CN([C@H](C)CO)C(=O)c2cc(/C=C/c3ccccc3)cnc2O[C@H]1CN(C)C(=O)C1CCOCC1 | -1
Cc1sc(NC(=O)c2ccccc2)c(C(c2ccc(Cl)cc2)N2CCN(CCO)CC2)c1C (stereo not drawn) | -95
C[C@@H]1CN([C@H](C)CO)S(=O)(=O)c2ccc(C3=CCCC3)cc2O[C@@H]1CN(C)C(=O)C1CCOCC1 | 34*
CC(=O)Nc1ccc2c(c1)C(=O)N(C)[C@@H]1CC[C@@H](CC(=O)NCc3ccc(Cl)cc3)O[C@H]1CO2 | 68*
COc1cccc(N2CCN(C(=S)Nc3cccc(C)c3)CC2)c1 | -121
COc1cccc(CNC(=O)C[C@@H]2CC[C@H]3[C@H](COc4ccc(NS(=O)(=O)c5ccccc5F)cc4C(=O)N3C)O2)c1 | 37*
C[C@@H]1CN([C@H](C)CO)S(=O)(=O)c2ccc(-c3ccccc3)cc2O[C@@H]1CN(C)Cc1cncnc1 | -9
CC(C)CC#Cc1cnc2c(c1)C(=O)N([C@@H](C)CO)C[C@@H](C)[C@H](CN(C)C(=O)Cc1ccccc1)O2 | 6
C[C@H]1CN([C@@H](C)CO)C(=O)c2cc(-c3ccccc3)cnc2O[C@H]1CN(C)C(=O)Nc1ccc2c(c1)OCO2 | -3
COc1ccc(OC)c(-c2cc(C3CCN(c4cc(Cl)nc(N)n4)CC3)[nH]n2)c1 | 46*
C[C@@H]1CN([C@@H](C)CO)C(=O)c2cc(NC(=O)CCC(F)(F)F)ccc2O[C@@H]1CN(C)C(=O)Nc1ccc2c(c1)OCO2 | -92
CCS(=O)(=O)Nc1ccc2c(c1)C(=O)N(C)[C@@H]1CC[C@@H](CC(=O)NCCCN3CCOCC3)O[C@H]1CO2 | 68*
CO[C@H]1CN(C)C(=O)c2cc(NS(=O)(=O)CC(F)(F)F)ccc2OC[C@@H](C)N(C)C[C@H]1C | 1
COc1cccc(-c2cnc3c(c2)C(=O)N([C@@H](C)CO)C[C@H](C)[C@@H](CN(C)C(=O)Nc2ccccc2F)O3)c1 | 2
COc1cccc(C#Cc2ccc3c(c2)O[C@H](CN(C)C(=O)CN2CCOCC2)[C@@H](C)CN([C@@H](C)CO)S3(=O)=O)c1 | -18
COCC#Cc1cnc2c(c1)C(=O)N([C@@H](C)CO)C[C@H](C)[C@@H](CN(C)C(=O)Nc1c(C)noc1C)O2 | -15
CCOC(=O)/C(=C\C=C1/Sc2ccccc2N1CC)C(C)=O | 52*
COc1ccccc1-c1ccc2c(c1)O[C@H](CN(C)S(=O)(=O)c1ccc(C)cc1)[C@@H](C)CN([C@@H](C)CO)S2(=O)=O | 2
Cc1ccc(C2CN=NC23CCc2ccccc2C3=O)cc1 (stereo not drawn) | 51*
COCC(=O)Nc1ccc2c(c1)OC[C@@H](C)NC[C@H](C)[C@H](OC)CN(C)C2=O | -1
CO[C@H]1CN(C)C(=O)c2cc(NC(C)=O)ccc2OC[C@@H](C)N(C(=O)c2ccccc2)C[C@@H]1C | 1
COCC#Cc1cnc2c(c1)C(=O)N([C@H](C)CO)C[C@H](C)[C@@H](CN(C)S(=O)(=O)c1cccc(OC)c1)O2 | -6
COc1ccc(C#Cc2cnc3c(c2)C(=O)N([C@@H](C)CO)C[C@H](C)[C@H](CN(C)CC2CCOCC2)O3)cc1 | 3
SMILES | miR122 inh
CCCNC(=O)N(C)C[C@H]1Oc2cc(C#CCOC)ccc2S(=O)(=O)N([C@H](C)CO)C[C@H]1C | -10
COCC(=O)Nc1ccc2c(c1)C(=O)N(C)[C@@H]1CC[C@H](CC(=O)N3CCc4ccccc4C3)O[C@H]1CO2 | 37*
COCC(=O)N(C)C[C@H]1Oc2cc(C#Cc3cccnc3)ccc2S(=O)(=O)N([C@@H](C)CO)C[C@@H]1C | 55*
CO[C@@H]1CN(C)C(=O)c2cc(NC(=O)Cc3ccccc3)ccc2OC[C@@H](C)N(C)C[C@H]1C | -6
CCC(=O)N(C)C[C@@H]1Oc2cc(C#Cc3cccnc3)ccc2S(=O)(=O)N([C@@H](C)CO)C[C@H]1C | -8
CC(C)C(=O)Nc1ccc2c(c1)C(=O)N(C)[C@H]1CC[C@@H](CC(=O)NCC3CC3)O[C@@H]1CO2 | -92
COc1ccc(NC(=O)N(C)C[C@@H]2Oc3ncc(C4=CCCC4)cc3C(=O)N([C@H](C)CO)C[C@H]2C)cc1 | -6
C[C@H](CO)N1C[C@H](C)[C@@H](CN(C)C(=O)CC2CC2)Oc2cc(-c3ccccc3)ccc2S1(=O)=O | -32
CCC(=O)Nc1ccc2c(c1)OC[C@H](C)N(C(=O)c1ccncc1)C[C@@H](C)[C@@H](OC)CN(C)C2=O | 1
CO[C@@H]1CN(C)C(=O)c2cc(NC(C)=O)ccc2OC[C@H](C)N(C(=O)c2ccccc2)C[C@H]1C | 0
C[C@@H]1CN([C@@H](C)CO)C(=O)c2cc(C#CC3(O)CCCC3)cnc2O[C@@H]1CN(C)Cc1ccncc1 | -2
C[C@H]1CN([C@@H](C)CO)C(=O)c2cc(Br)cnc2O[C@@H]1CN(C)Cc1ccc2c(c1)OCO2 | 9
C[C@@H]1CN([C@H](C)CO)C(=O)c2cc(-c3ccccc3F)cnc2O[C@H]1CN(C)Cc1ccccc1F | -36
NC(Cc1ccc(C(F)(F)F)cc1)c1csc(Nc2nncc3ccccc23)n1 (stereo not drawn) | 34*
Cc1ccsc1/C=N/NC(=O)CSCc1ccc(Cl)cc1 | 36*
C/C=C/c1cnc2c(c1)C(=O)N([C@H](C)CO)C[C@@H](C)[C@H](CN(C)S(=O)(=O)c1cccs1)O2 | -1
C[C@H](CO)N1C[C@H](C)[C@@H](CN(C)S(=O)(=O)c2ccc(F)cc2)Oc2ncc(/C=C/c3ccccc3)cc2C1=O | 0
C[C@H](CO)N1C[C@H](C)[C@H](CN(C)C(=O)c2cccnc2)Oc2ncc(Br)cc2C1=O | 2
CO[C@@H]1CN(C)C(=O)c2cc(NC(=O)C3CCOCC3)ccc2OC[C@H](C)N(C)C[C@@H]1C | -1
CCC(=O)Nc1ccc2c(c1)OC[C@H](C)N(CCC(F)(F)F)C[C@@H](C)[C@H](OC)CN(C)C2=O | 1
COc1ccc(/C=N/NC(=O)COc2ccccc2-c2ccccc2)cc1 | -129
C[C@@H](O)C#Cc1cnc2c(c1)C(=O)N([C@@H](C)CO)C[C@H](C)[C@H](CN(C)C(=O)CN(C)C)O2 | 2
COc1cccc(-c2cnc3c(c2)C(=O)N([C@H](C)CO)C[C@H](C)[C@@H](CN(C)CC2CCOCC2)O3)c1 | 5
C[C@H](O)C#Cc1ccc2c(c1)O[C@@H](CN(C)Cc1cccnc1)[C@H](C)CN([C@@H](C)CO)S2(=O)=O | 7
C/C=C/c1ccc2c(c1)O[C@@H](CN(C)S(C)(=O)=O)[C@H](C)CN([C@@H](C)CO)S2(=O)=O | -9
SMILES | miR122 inh
CCN(CC)S(=O)(=O)c1cc(C(=O)N(C)CC(=O)Nc2ccc(Cl)cc2)ccc1Cl | -168
COc1cccc(-c2ccc3c(c2)O[C@@H](CN(C)C(=O)C2CCCCC2)[C@H](C)CN([C@@H](C)CO)S3(=O)=O)c1 | -19
CCCNC(=O)Nc1ccc2c(c1)OC[C@H](C)N(C)C[C@@H](C)[C@@H](OC)CN(C)C2=O | -3
CO[C@@H]1CN(C)C(=O)c2ccc(NC(=O)NC(C)C)cc2OC[C@H](C)NC[C@H]1C | -4
COc1ccc(OC)c(Nc2nc(N)nc(CCl)n2)c1 | 32*
C[C@H](CO)N1C[C@H](C)[C@@H](CN(C)Cc2ccncc2)Oc2ncc(C#Cc3cccnc3)cc2C1=O | 4
C[C@H](CO)N1C[C@H](C)[C@@H](CN(C)Cc2ccc3c(c2)OCO3)Oc2c(NC(=O)C3CC3)cccc2C1=O | -92
C[C@@H]1CN([C@@H](C)CO)C(=O)c2cc(-c3cccc(F)c3)cnc2O[C@@H]1CN(C)Cc1cncnc1 | -43
CCCCN1C=C(C(=O)OC)C(c2ccccc2C(F)(F)F)C(C(=O)OC)=C1 | 31*
C[C@H]1CN([C@@H](C)CO)C(=O)c2cc(C#CCc3ccccc3)cnc2O[C@H]1CN(C)Cc1cccc(C(=O)O)c1 | 1

Screening results (PubChem)
